Source: PubChem BioAssay (National Center for Advancing Translational Sciences (NCATS))
EPAC2 agonist: agonists of human EPAC2 (RAPGEF4); 360,000 tested, 0.079% active; Potency, µM (highest dose often 154 µM), inactives show top-dose activation, most hits filed as activators; Q8WZA2; AID 720711; EPAC2 activation, biochemical qHTS; response scale: 100% = 6.5 mM cAMP response; note: potency is the fitted concentration of half-maximal effect; nearly all actives have a fitted effect of over 50% in size
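qHTS, titration series. 100 nM EPAC2 / 250 nM Rap1B-BODIPY-GDP / 50 uM GDP; RT; ex 480/em 540 nm, 5-min reads to 30 min. Norm. to 6.5 mM cAMP = activation.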
Coupling enz: counter-screen for Giardia aldolase inhibitors: coupling enzyme system | coupling enzyme system counterscreen, AmpLite Red fluorescence | activity change, negative = inhibition, % at 58.2 µM, hits read low | 290,000 tested, 0.67% active | AID 2472; in the data active = activity change below about -30%; note: % is set by controls: 0 for no effect and ±100 for the full control effect
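First, compound is pin-transferred into glyceraldehyde-3-phosphate coupling-enzyme reagent at 57.5 uM final and held 10 min at RT. Next, substrate, coupling system and AmpLite Red are added. After 20 min RT, fluorescence (525/598 nm) is read.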
EPAC1 ag: activates human EPAC1 exchange factor. AID 720707. Potency, µM (doses to about 154 µM), for the others: at the highest dose activation, usual class: activators. O95398. EPAC1 agonist qHTS, biochemical assay; response scale: 100% = response to 6.5 mM cAMP. 360,000 tested, 0.073% active; note: potency is the fitted concentration of half-maximal effect; nearly all actives have a fitted effect of over 60% in size
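Multi-concentration qHTS readout: loss of Rap1B-bound BODIPY-GDP fluorescence driven by 100 nM EPAC1 with excess GDP (50 uM), monitored kinetically at room temperature; agonist response expressed relative to 6.5 mM cAMP.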
EPAC1 antagonist: antagonists of human EPAC1. O95398. EPAC1 GEF assay, Rap1b-BODIPY-GDP exchange fluorescence. Potency, µM (highest dose often 115 µM), for the others: at the highest dose activity change, negative = inhibition, actives largely listed as inhibitors. 360,000 tested, 0.14% active;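 note: potency is the fitted concentration of half-maximal effect; plate controls were vehicle for no effect and positive control for full effect; nearly all actives have a fitted effect of over 50% in size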
USP1 inh: blocks the human USP1/UAF1 deubiquitinase complex; O94782; recombinant USP1/UAF1, Ub-Rhodamine cleavage fluorescence; Potency, µM (series often up to 57.1 µM), without a hit: at the top dose activity change, negative = inhibition, most hits filed as inhibitors; 390,000 tested, 0.23% active; AID 743255; note: potency is the fitted concentration of half-maximal effect; % is set by controls: 0 for no effect and ±100 for the full control effect; nearly all actives have a fitted effect of over 60% in size
Target sequence (O94782 whole entry, looked up): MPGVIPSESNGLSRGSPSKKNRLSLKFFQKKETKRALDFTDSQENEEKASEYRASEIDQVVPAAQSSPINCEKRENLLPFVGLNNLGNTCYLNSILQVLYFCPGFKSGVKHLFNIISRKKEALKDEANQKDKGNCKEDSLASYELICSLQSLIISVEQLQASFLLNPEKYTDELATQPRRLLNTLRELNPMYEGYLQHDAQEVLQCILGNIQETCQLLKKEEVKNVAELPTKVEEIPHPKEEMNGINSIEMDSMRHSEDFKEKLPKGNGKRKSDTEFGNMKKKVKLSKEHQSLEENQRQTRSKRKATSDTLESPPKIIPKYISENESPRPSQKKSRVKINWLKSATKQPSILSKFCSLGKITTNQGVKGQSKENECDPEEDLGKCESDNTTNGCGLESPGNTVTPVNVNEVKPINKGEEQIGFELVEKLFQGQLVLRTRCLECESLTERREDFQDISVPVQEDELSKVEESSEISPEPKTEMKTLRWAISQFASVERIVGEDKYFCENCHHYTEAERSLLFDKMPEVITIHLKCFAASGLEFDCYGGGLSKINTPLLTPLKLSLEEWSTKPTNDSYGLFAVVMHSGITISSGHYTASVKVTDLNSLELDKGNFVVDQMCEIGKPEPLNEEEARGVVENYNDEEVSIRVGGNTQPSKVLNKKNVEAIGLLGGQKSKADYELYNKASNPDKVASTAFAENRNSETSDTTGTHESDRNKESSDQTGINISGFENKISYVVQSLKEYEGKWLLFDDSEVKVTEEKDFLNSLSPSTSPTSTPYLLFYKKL
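High-throughput fluorogenic screen: 1nM USP1/UAF1 complex, Ub-Rho substrate 150nM final, 50mM HEPES pH 7.8 with 0.5mM EDTA, 0.1 mg/ml BSA, 1mM TCEP and 0.01% Tween-20.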
EPAC2 antag: blocks human EPAC2 exchange factor. EPAC2 GEF exchange of Rap1B-BODIPY-GDP, fluorescence. Potency, µM (series often up to 114 µM), inactives show at the highest dose activity, negative = inhibition, hits mostly inhibitors. 360,000 tested, 0.18% active. Q8WZA2; note: potency is the fitted concentration of half-maximal effect; % is set by controls: 0 for no effect and ±100 for the full control effect; nearly all actives have a fitted effect of over 45% in size
* marks the source's active call; other numbers are inactive results; i = inactive; ? = inconclusive; · = no result given; [ ] = remark or other dose. An excerpt weighted towards active compounds, which were near 0.87% of everything screened. Unless noted, calls come from the whole dose curve; as a rule, active = well fitted curve in the direction sought with a large enough effect; inconclusive = small, poorly fitted or top-dose-only effect, or another doubt; inactive = no such curve, though single readings can be large; an effect the other way counts as inactive or inconclusive.

SMILES	EPAC2 agonist	Coupling enz	EPAC1 ag	EPAC1 antagonist	USP1 inh	EPAC2 antag
C/C(=N/NS(=O)(=O)c1ccc(Cl)cc1)c1cccc(O)c1	-1%	1	-2%	2%	-5%	-3%
C=CCS(=O)(=O)c1cccc2cccnc12	4%	-34*	2%	-7%	-4%	-5%
COc1ccc(S(=O)(=O)Nc2cccc3ccc(O)cc23)cc1	12%	·	11%	2%	-16%	-4%
N#Cc1c(N2CCCC2)nc(N)c2c(N)nc(N3CCCC3)cc12	?	-36*	1%	?	0.32µM*	?
CC(C)(C)C(=O)NC(Nc1cccc2cccnc12)C(Cl)(Cl)Cl (stereo not given)	-2%	-66*	16%	?	-6%	-24%
O=C(Nc1ccc(N2CCOCC2)c2nonc12)C1CCCC1	-5%	-41*	-5%	-11%	?	3%
COC(=O)c1ccccc1C(=O)c1cccc2ccccc12	14%	-4	7%	-17%	-11%	45µM*
O=S(=O)(/N=C/c1c(O)ccc2ccccc12)c1ccccc1	0%	-36*	-5%	-12%	-18%	16%
CCN(CC)c1ccc2c(-c3ccc(S(=O)(=O)O)cc3S(=O)(=O)[O-])c3ccc(=[N+](CC)CC)cc-3oc2c1	?	85	63µM*	32%	32µM*	?
Cc1nc(N2CCN(C(=O)c3ccco3)CC2)c(C#N)c2c1CCCC2	-5%	-2	5%	1%	-24%	-4%
C[N+](C)(CC#N)C/C=C\c1ccccc1	5%	2	0%	3%	-15%	6%
CCN(CC)CC#CC(OC)(c1ccccc1)c1ccccc1	6%	3	2%	-15%	-15%	40µM*
Cc1cc(C)c2oc(-c3ccc(NC(=O)c4cc(Br)ccc4Cl)cc3)nc2c1	·	·	·	·	-1%	·
O=C(CCc1ccc(S(=O)(=O)N2CCOCC2)cc1)Nc1nc(COc2ccccc2)cs1	5%	-1	20%	-11%	-20%	-3%
COc1cccc(O)c1O	·	-33*	·	·	·	·
CCc1ccc(NC(=O)C(C)OC(=O)c2cccc(S(=O)(=O)N3CCc4ccccc4C3)c2)cc1 (stereo not given)	9%	-45*	3%	-5%	-10%	-4%
Cc1cc(NC(=O)C2CCCN(S(=O)(=O)c3c(C)noc3C)C2)no1 (stereo not given)	2%	0	8%	-4%	-27%	5%
CC(C)(C)C1=CC(=Nc2ccccc2N)C=C(C(C)(C)C)C1=O	-12%	-1	-25%	-25%	-8%	-29%
Oc1ccc(/C(Cc2ccccn2)=N\Nc2ccccc2)c(O)c1	8%	1	19%	?	-9%	45µM*
O=S1(=O)CC(N2CCN(Cc3ccccc3F)CC2)CN1Cc1cn(Cc2ccc(C(F)(F)F)cc2)nn1 (stereo not given)	-1%	·	-13%	?	·	10%
Oc1ccc(N=Cc2ccc(O)c(O)c2)cc1	5%	-46*	21%	40µM*	7.9µM*	?
Cc1nc(S/C(=C/c2ccc(-c3cc(Cl)ccc3C)o2)C(=O)O)n[nH]1	-13%	-8	3%	2%	-11%	?
COc1cc(CC(=O)OCC(=O)NC(C)c2ccccc2)cc(OC)c1OC (stereo not given)	2%	·	9%	-2%	4%	-7%
CCCN(CCC)CCCNC(=O)c1ccc(CS(=O)(=O)c2c(Cl)cccc2Cl)o1	0%	0	-5%	-2%	-24%	7%
CCOC(=O)C1=C(O)c2ccccc2C(=O)/C1=C\c1ccc(CC)cc1	6%	-48*	10%	-3%	?	-10%
SMILES	EPAC2 agonist	Coupling enz	EPAC1 ag	EPAC1 antagonist	USP1 inh	EPAC2 antag
COc1cc(C/C=C/c2ccccc2)c(OC)cc1O	·	-51*	·	·	·	·
COc1ccccc1Oc1ncnc2c1oc1ccccc12	12%	-2	16%	-19%	-5%	79µM*
CC(C)CN1CC(C)C(=O)N(c2ccccc2)C1=O (stereo not given)	-14%	·	-9%	4%	4%	-21%
CCOC(=O)N1CCN(C2=C(NS(=O)(=O)c3ccc(C)cc3)C(=O)c3ccccc3C2=O)CC1	24%	·	11%	-29%	22µM*	-18%
Oc1ccc(Br)cc1C=Nc1cccn2cc(-c3ccccc3)nc12	-17%	3	2%	0%	-2%	79µM*
COc1ccccc1N1CCN(c2nc(N)c(C#N)c(CC#N)c2C#N)CC1	-343%[15.6 µM]	-19	0%	-9%	0%	-1%
CCOC(=O)c1cc(-c2ccccc2)nn1-c1ccccn1	0%	-34*	-1%	13%	-8%	12%
CC(NC(=O)c1cc(S(=O)(=O)N2CCOCC2)ccc1N1CCCC1)c1ccc(Cl)c(Cl)c1 (stereo not given)	6%	·	56µM*	7%	-23%	14%
O=C(c1cccc(-n2cccc2)c1)N1CCN(S(=O)(=O)c2ccccc2)CC1	7%	·	12%	79µM*	-7%	-5%
COc1cc(OC)nc(Oc2ccccc2/C=N/O)n1	6%	·	5%	0%	-6%	-29%
COc1cc(/C=C(\C#N)C(=O)c2c[nH]c3ccccc23)cc(OC)c1O	18%	-14	-1%	-21%	28µM*	-5%
O=C1Cc2ccccc2Sc2c(OCCN3CCCCC3)cccc21	2%	-50*	8%	-11%	-2%	-4%
Nc1ccc(N2CCN(c3ccc(F)cc3)CC2)cc1	14%	0	5%	6%	-22%	5%
S=C(Nc1ccc2nsnc2c1)NC1CCCCC1	3%	-67*	5%	?	-18%	-4%
O=c1ccn(-c2cccc(C(F)(F)F)c2)nc1-c1ccn(-c2ccccc2F)n1	-10%	-43*	1%	4%	-11%	-3%
COC(=O)CCCC1=CC2=C(c3ccccc3)C(=O)C(C)(OC(=O)C3CCCC3)C(=O)C2=CN1C1CCCC1 (stereo not given)	6%	-12	2%	?	-34%	-12%
O=C(O)c1ccccc1C(=O)Nc1n[nH]c(=S)s1	-4%	-70*	-4%	5%	-14%	3%
COC(=O)c1ccccc1N/C=C1\CCc2c(c(C)nn2-c2ccccn2)C1=O	-26%[15.6 µM]	-17	10%	0%	?	5%
